What all share (assay): PBM binding z-score (relative to random genomic background probes); higher = stronger binding; sequences stand for … in GC…GCGATTGACAGCGTAGAATGAAGG
In assay [1] the test system is FXR:RXRa (NR concentration 270 nM, RXRa partner concentration 90 nM). In a few lines:
(§1)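 Antibodies against each partner of ligand-free nuclear receptor dimers (one per run) detected binding on custom Agilent 4×180K protein-binding microarrays after 1 h incubation. The double-stranded probes had 34-nt variable regions carrying direct-repeat seeds, single-nucleotide variants, half-site ablations and random human genomic background sequences. Binding z-scores, from regression-normalized fluorescence, use the random background probes as reference.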

The test system of assay [2] is LXRa:RXRa (NR concentration 270 nM, RXRa partner concentration 90 nM). The gist of the method: as §1
The subject of assay [3] is LXRa homodimer (NR concentration 270 nM). In a few lines: as §1
The subject of assay [4] is LXRb:RXRa (NR concentration 270 nM, RXRa partner concentration 90 nM). In a few lines: as §1
Assay [5] deals with LXRb homodimer (NR concentration 270 nM). The gist of the method:
as §1

Assay [6] deals with PPARa:RXRa (NR concentration 270 nM, RXRa partner concentration 90 nM). In a few lines:
as §1

Assay [7] concerns PPARg:RXRa (NR concentration 180 nM, RXRa partner concentration 90 nM). The gist of the method:
as §1

The subject of assay [8] is PPARg:RXRa 270nM:90nM, anti-RXR (NR concentration 270 nM, RXRa partner concentration 90 nM). In a few lines:
as §1

For assay [9], the system named is PPARg:RXRa 30nM:10nM, anti-RXR (NR concentration 30 nM, RXRa partner concentration 10 nM). The gist of the method:
as §1

Assay [10] relates to PPARg:RXRa 90nM:30nM, anti-RXR (NR concentration 90 nM, RXRa partner concentration 30 nM). The gist of the method: as §1
Assay [11] deals with PPARg:RXRa DBDmut IVT, anti-RXR (DBD mutation: RXRa K156A/R161A, NR concentration 270 nM, RXRa partner concentration 90 nM). The gist of the method: as §1
For assay [12], the system named is PPARg:RXRa IVT, anti-PPARg (NR concentration 270 nM, RXRa partner concentration 90 nM). The gist of the method: as §1
Assay [13] relates to PPARg DBDmut:RXRa IVT, anti-PPARg (DBD mutation: PPARg1 K132A/R137A, NR concentration 270 nM, RXRa partner concentration 90 nM). The gist of the method:
as §1

Assay [14] deals with PPARg DBDmut IVT, anti-PPARg (DBD mutation: PPARg1 K132A/R137A, NR concentration 270 nM). The gist of the method: as §1
In assay [15] the test system is PPARg homodimer (NR concentration 180 nM). The gist of the method:
as §1

Assay [16] relates to PXR:RXRa (NR concentration 270 nM, RXRa partner concentration 90 nM). In a few lines: as §1
Assay [17] relates to PXR homodimer (NR concentration 270 nM). The gist of the method: as §1
For assay [18], the system named is RARa:RXR (NR concentration 270 nM, RXRa partner concentration 90 nM). In a few lines: as §1
Assay [19] concerns RARa homodimer (NR concentration 270 nM). In a few lines:
as §1

Assay [20] relates to RARb:RXRa (NR concentration 270 nM, RXRa partner concentration 90 nM). In a few lines:
as §1

Take TCTAGAAGGCCAGAGGGTCACTCAAGAGGTACGG: the PBM binding z-score is 1.32 in assay [1]; 1.11 in [2]; -0.432 in assay [3]; 1.28 in [4]; -0.671 in [5]; 2.5 in [6]. Also, the PBM binding z-score came to 1.33 in assay [7]; 2.98 in [8]; 3.24 in [9]; 3.02 in [10]; 1.75 in assay [11]; 0.693 in [12]. The PBM binding z-score in [13] is -0.301; in assay [14], 0.186; in assay [15] it was 1.22; in assay [16], 1.64; in assay [17] it was 0.0475; in [18], 2.54. Moreover, the PBM binding z-score amounted to 0.19 in assay [19] and 2.68 in assay [20].

ATCACTAGGTAACCAAGTTCAGTGAATGCCGAAC: the PBM binding z-score was 0.163 in assay [1]; 0.618 in [2]; 0.625 in assay [3]; 0.415 in [4]; -0.134 in assay [5]; 1.42 in assay [6]. Moreover, the PBM binding z-score in assay [7] is 1.82; in assay [8], 1.3; in [9], 0.47; in [10], 0.739; in assay [11] it was 4.99; in [12], 4.16. Further, the PBM binding z-score turned out to be 1.62 in assay [13]; 0.399 in assay [14]; 0.811 in [15]; 2.06 in assay [16]; 1.73 in assay [17]; 0.23 in assay [18]. Moreover, the values for the PBM binding z-score in [19] and in assay [20] were 0.365 and 1.01, respectively.

For the sequence CCGACTGGGGCATAAGCTTACCATAAGCCAGCCC, the PBM binding z-score in [1] is -0.673; in [2], -0.689; in assay [3], -0.589; in assay [4], -0.747; in assay [5], -1.15; in assay [6], -0.16. For the same sequence, the PBM binding z-score in [7] was 0.765; in assay [8] it was 1.04; in [9] it was -0.348; in [10], 0.228; in assay [11], 2.59; in assay [12], 1.57. Besides, the PBM binding z-score was -1.09 in assay [13]; -1.16 in assay [14]; -0.394 in assay [15]; -0.775 in [16]; -0.649 in [17]; -0.694 in assay [18]. Further, the PBM binding z-score in [19] was -0.632; in assay [20], -0.11.

Take CCGAGTAGGTTATGTGGCATTCAGGCAACGGTGA: the PBM binding z-score is 0.192 in assay [1]; 0.353 in assay [2]; 0.0932 in assay [3]; 0.0215 in assay [4]; -0.284 in assay [5]; 0.798 in assay [6]. Further, the PBM binding z-score in [7] was 0.853; in assay [8], 1.85; in [9], -0.095; in assay [10], 0.651; in assay [11], 3.28; in assay [12], 2.2. Moreover, the PBM binding z-score in assay [13] was -0.431; in [14], -0.42; in [15] it was 0.696; in assay [16] it was -0.298; in assay [17] it was -0.313; in assay [18] it was -0.131. Further, the PBM binding z-score in [19] amounted to 0.978; in assay [20], 0.573.

For the sequence TAGCCTAGGTCATGCGCCAGTATACCACGCGAAC, the PBM binding z-score in [1] was found to be 4.17; in [2], 3.31; in [3], 0.602; in assay [4], 2.61; in assay [5], 0.0918; in assay [6], 3.83. In addition, the PBM binding z-score in [7] is 2.77; in assay [8], 3.08; in assay [9], 0.794; in assay [10], 1.89; in [11], 1.95; in assay [12] it was 3.1. Moreover, the PBM binding z-score was 1.01 in assay [13]; -0.0835 in [14]; 1.11 in [15]; 1.61 in assay [16]; -0.142 in [17]; 2.54 in assay [18]. Also, the PBM binding z-score is -0.948 in [19] and 3.76 in [20].

Regarding GCAGGCAGGTGAAACGCAGGTAACTCAGGGTGGC, the PBM binding z-score was 0.782 in assay [1]; 0.881 in [2]; -0.513 in assay [3]; -0.67 in assay [4]; -0.423 in [5]; 0.341 in assay [6]. In addition, the PBM binding z-score in assay [7] was 0.206; in assay [8], -0.46; in [9] it was -0.909; in assay [10], -0.6; in [11], 1.12; in [12] it was 0.912. For the same sequence, the PBM binding z-score in assay [13] is -1; in assay [14], -1.1; in [15] it was -0.662; in assay [16] it was -0.0371; in assay [17], -1.2; in [18], 0.429. Moreover, the results for the PBM binding z-score in assay [19] and in assay [20] were -0.796 and 0.562, respectively.

Regarding TCGAGTAGGTCAGGGGCATTCAGAATGGCGTCGA, the PBM binding z-score in assay [1] is 2.3; in assay [2], 1.52; in assay [3] it was -0.495; in assay [4], 1.9; in [5] it was -0.546; in assay [6], 3.41. The PBM binding z-score in assay [7] turned out to be 4.73; in [8], 4.8; in [9] it was 2.48; in assay [10], 4.21; in assay [11], 4.91; in assay [12], 5.07. Further, the PBM binding z-score in [13] was -0.408; in [14], -0.403; in assay [15] it was 1.33; in assay [16], 1.2; in [17], -0.323; in [18] it was 1.44. In addition, the PBM binding z-score was -0.681 in assay [19] and 3.39 in assay [20].

The values above are taken from the supplement of paper PMC6555819.
